Sampled rows, rich in hits. Any-hit rate of the full collection: about 3.9%.
BoNT-A LC inh2: BoNT/A light chain protease inhibitors, primary screen, biochemical, flow cytometry, MLPCN library; Botulinum neurotoxin type A light chain protease (Clostridium botulinum A str. ATCC 3502); multiplex microsphere protease substrate cleavage; inhibition, % at 10 µM; actives 0.17% (n = 360,000)
SARS 3CLpro inh: SARS-CoV 3CLpro protease inhibitors, primary screen, biochemical, quenched FRET; Replicase polyprotein 1ab (Severe acute respiratory syndrome coronavirus), P0C6X7; inhibition, % at 6 µM; actives 0.14% (n = 290,000); recombinant SARS-CoV 3CLpro, quenched FRET peptide cleavage; in the data active = inhibition above about 12%
CCHF vOTU inh: CCHFV vOTU protease inhibitors, primary screen, biochemical, Pep-AMC substrate, fluorescence. Crimean-Congo hemorrhagic fever virus L polyprotein viral ovarian tumor (vOTU) protease …. actives 0.55% (n = 370,000). AID 651958, 2012. inhibition, % at 11.5 µM; in the data active = inhibition above about 30%
Anthrax LF prot: Bacillus anthracis LF protease inhibitors, primary screen, biochemical, multiplex microsphere, MLPCN library. actives 0.12% (n = 360,000). inhibition, % at 10 µM. multiplex microsphere protease cleavage assay. Lethal factor (Bacillus anthracis), P15917. AID 588501, 2011
Target sequence (P15917 whole entry, looked up): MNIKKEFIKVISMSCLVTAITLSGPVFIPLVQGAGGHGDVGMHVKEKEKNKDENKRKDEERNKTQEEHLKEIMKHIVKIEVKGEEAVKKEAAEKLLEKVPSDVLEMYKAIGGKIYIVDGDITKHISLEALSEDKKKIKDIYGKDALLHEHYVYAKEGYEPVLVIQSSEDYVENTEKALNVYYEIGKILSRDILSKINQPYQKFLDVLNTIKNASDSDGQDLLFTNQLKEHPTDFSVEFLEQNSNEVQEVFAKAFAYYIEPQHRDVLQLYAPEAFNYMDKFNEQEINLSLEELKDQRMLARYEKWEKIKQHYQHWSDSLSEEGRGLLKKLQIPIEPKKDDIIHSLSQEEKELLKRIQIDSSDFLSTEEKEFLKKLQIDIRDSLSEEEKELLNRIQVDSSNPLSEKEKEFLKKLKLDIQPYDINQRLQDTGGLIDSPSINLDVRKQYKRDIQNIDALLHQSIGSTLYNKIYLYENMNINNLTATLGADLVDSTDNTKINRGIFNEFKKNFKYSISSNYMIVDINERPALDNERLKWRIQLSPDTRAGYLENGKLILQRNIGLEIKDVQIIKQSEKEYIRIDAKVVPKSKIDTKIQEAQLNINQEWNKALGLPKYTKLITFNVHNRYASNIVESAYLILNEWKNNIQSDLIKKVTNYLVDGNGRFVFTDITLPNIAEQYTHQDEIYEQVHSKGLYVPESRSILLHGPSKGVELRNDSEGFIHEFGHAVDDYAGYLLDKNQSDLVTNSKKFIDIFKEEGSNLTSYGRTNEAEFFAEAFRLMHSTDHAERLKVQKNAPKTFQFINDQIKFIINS
BoNT F protease: BoNT/F light chain protease inhibitors, primary screen, biochemical, flow cytometry, MLPCN library; actives 0.22% (n = 360,000); Multiplex microsphere protease cleavage assay; Botulinum neurotoxin type F light chain protease (Clostridium botulinum); inhibition, % at 10 µM; in the data active = inhibition above about 35%, passing the limit was not always enough; inconclusive = no clear call, values can overlap the other calls
Bead autofluor: compound fluorescence in toxin protease inhibitor counterscreen | actives 3.1% (n = 360,000) | fluorescence intensity (no concentration beside the values) | compound autofluorescence counterscreen, microsphere flow cytometry; active compounds read high; in the data active = fluorescence intensity above about 16000; inconclusive = no clear call, values can overlap the other calls
Numbers stand for hits; i = inactive; ? = inconclusive; nt = no result given. Rule as the data show it, unless noted: active = inhibition above about 30%; inconclusive = no clear call, values can overlap the other calls; inactive = below that.

SMILES	BoNT-A LC inh2	SARS 3CLpro inh	CCHF vOTU inh	Anthrax LF prot	BoNT F protease	Bead autofluor
COC(=O)[C@]12C[C@H](CC(=O)NCCC(C)C)C(=O)N(Cc3ccccc3)C1=C[C@H](C(C)C)O[C@@H]2C1CC1	nt	nt	i	nt	nt	nt
O=C(Nc1ccc(F)cc1F)C1CCN(c2nnc(-n3cccc3)s2)CC1	nt	nt	i	nt	nt	nt
CC1CCCCC1NC(=O)c1ccc(N2CCCC2=O)cc1 (stereo unspecified)	?	i	i	i	i	22649
COc1ccc(/C=C/C(=O)c2cc(Cl)ccc2O)c(OC)c1	i	i	i	i	i	i
CC1(c2nnnn2Cc2ccccc2)CCCCC(=O)N1Cc1cccs1 (stereo unspecified)	nt	nt	i	nt	nt	nt
c1coc(-c2cnc3ccccc3n2)c1	i	nt	i	i	i	i
O=C(Nc1ccccc1C(=O)NCC1CC1)c1cccs1	nt	nt	i	nt	nt	nt
Cc1c(N=Cc2ccc(Br)s2)cccc1[N+](=O)[O-]	i	i	i	i	i	23875
COc1cc2[nH]cc(C(=O)NCc3cccs3)c(=O)c2cc1OC	i	i	i	i	i	17586
Cn1c(=O)[nH]c(=O)c2c1nc(N1CCc3ccccc3C1)n2CCSc1nc2ccccc2s1	i	i	i	i	i	16749
COc1ccc(OC)c(S(=O)(=O)N2CCCCC2C(=O)N2CCN(c3ccc(F)cc3)CC2)c1 (stereo unspecified)	nt	nt	i	nt	nt	nt
CN(C)Cc1c(C(=O)N/N=C/c2ccncc2)nnn1-c1nonc1N	i	i	i	i	42	i
COc1ccc(C(=O)NCc2ccccc2OC)c(OC)c1	?	i	i	i	i	20943
CN(CC(=O)Nc1ccc(C#N)cc1)Cc1ccc(Cl)cc1Cl	i	i	i	i	i	22298
O=S(=O)(c1cccc(S(=O)(=O)N2CCCC2)c1)N1CCCCC1	i	i	i	i	i	i
CCOC(=O)N1CCN(S(=O)(=O)c2ccc(C)c(C)c2)CC1	?	i	i	i	i	23015
CC(Nc1nc(N2CCCCC2)nc2ccccc12)c1ccccc1 (stereo unspecified)	?	i	i	i	i	21408
CC(C(=O)Nc1ccc(Br)cc1C(=O)c1ccccc1)N1CCCCC1 (stereo unspecified)	i	i	i	i	i	19761
Clc1cccc(Cl)c1CSc1cc2c(nn1)-c1ccccc1CC2	i	i	i	i	i	22710
COc1cccc2c1C(=O)C=C(C)C2=O	i	i	i	i	i	i
Cn1c(SCC(=O)NCc2cccs2)nnc1-c1cccs1	i	i	i	i	i	i
Cc1ccc(CN2CCCCC(NC(=O)Nc3ccccc3F)C2=O)cc1 (stereo unspecified)	nt	nt	i	nt	nt	nt
CCN(CC)c1ccc2cc(-c3nc(-c4cc5ccccc5oc4=O)cs3)c(=O)oc2c1	87	nt	i	47	i	i
COc1cc(C(=O)NCCSc2ccc(Br)cc2)cc(OC)c1OC	i	i	i	i	i	18300
Cc1ccc(NC(=O)CC2SC3=NCCN3C2=O)cc1 (stereo unspecified)	i	i	i	i	i	22351
SMILES	BoNT-A LC inh2	SARS 3CLpro inh	CCHF vOTU inh	Anthrax LF prot	BoNT F protease	Bead autofluor
CCOC(=O)c1cc(NC(=O)N(C(C)C)C2CCCCC2)c(C)nc1C	i	i	i	i	i	i
Cc1ccc(NCc2ccccc2O)cc1	i	i	i	i	i	i
O=c1[nH]c(CN2CCN(C/C=C/c3ccccc3)CC2)nc2ccccc12	?	i	i	i	i	21675
O=C(Nc1cccc(F)c1)c1cccc(S(=O)(=O)N2CCOCC2)c1	i	i	i	i	i	24090
O=C(COc1ccc(S(=O)(=O)N2CCCCC2)cc1)NCc1cccnc1	i	i	i	i	i	22072
CC(O)CNc1ccc([N+](=O)[O-])c2cccnc12 (stereo unspecified)	i	i	i	i	i	i
O=S1(=O)CC2c3ccc(F)cc3CN2CN1CCc1ccccc1 (stereo unspecified)	nt	nt	i	nt	nt	nt
COc1ccc(CCNC(=O)c2ccc(N3CCCC3=O)cc2)cc1OC	i	i	i	i	i	21331
Cc1ccccc1C(=O)NC1CCCCN(C)C1=O (stereo unspecified)	nt	nt	i	nt	nt	nt
N#Cc1ccccc1NC(=O)CNc1ccccc1N1CCCCC1	?	i	i	i	i	22615
Nc1cc(=O)n(Cc2ccccc2)c(N)c1C(=O)NCc1ccccc1	nt	nt	i	nt	nt	nt
Cc1ccc(-n2c(COc3c(C)cccc3C)nnc2SCC(=O)Nc2nccs2)cc1	i	i	i	i	i	i
CCN1C(=O)N(C(C)=O)[C@@H]2C[C@H](C(=O)N3CCCC3)[C@H](C)[C@H](c3ccccc3)C[C@@H]21	nt	nt	i	nt	nt	nt
COc1ccc(/C=C/C(=O)OC(C)CN2CCOCC2)cc1 (stereo unspecified)	i	i	i	i	i	17262
CCc1nnc(NC(=O)CSc2nnc3ncccn23)s1	?	i	nt	i	i	20884
COc1ccc(N2CCN(c3oc(-c4ccco4)nc3C#N)CC2)cc1	?	i	i	i	i	20889
CCCCCOC(=O)c1c(N)n(CCOC)c2nc3ccccc3nc12	i	i	i	i	i	20661
O=C(NCC12CC3CC(CC(C3)C1)C2)c1nn2cccnc2c1Cl	i	i	i	i	i	16281
COC(=O)c1ccc(S(=O)(=O)N2CCC(NC(=O)CCC3CCCC3)CC2)cc1	nt	nt	i	nt	nt	nt
Cc1cccc2cc(C(c3nnnn3CC3CCCO3)N3CCc4ccccc4C3)c(=O)[nH]c12 (stereo unspecified)	nt	i	nt	nt	nt	nt
CCCOc1ccc(-c2cc(C(C)=O)c3n(c2=O)CCC3)cc1	nt	nt	i	nt	nt	nt
Cc1ccccc1NC(=S)NNC(=O)c1ccoc1C	i	i	i	i	i	24040
COc1ccc(-c2nc(-c3ccc(Br)cc3)no2)c(OC)c1	i	i	i	i	i	19523
Cc1oc(-c2ccccc2F)nc1CN1CCC(C(=O)NCc2ccco2)CC1	?	i	i	i	i	19776
C=CCn1c(SCc2nc3ccccc3[nH]2)nnc1-c1ccc(OC)cc1	i	i	i	i	i	20347
CC(C)C[C@H](NC(=O)N1CCN(c2ccccc2)CC1)C(=O)O	i	i	i	i	i	i
O=C(c1ccc(F)c(F)c1)N1CCC(Oc2cccnc2)CC1	nt	nt	i	nt	nt	nt
CC(C)(C)C1CCC2(CC1)C(C#N)=C(SCC(=O)NC1CCCCC1)NC(=O)C2C#N (stereo unspecified)	i	i	i	i	i	i
